The nature of assay [1]: qHTS Assay for Lipid Storage Modulators (AID 1519; calls by dose curve; on activity change, negative = inhibition: on the % scale 0 is the no-effect control and ±100 the full control effect). The conditions noted are these: Drosophila S3 cells, BODIPY lipid droplet/cell ratio, laser cytometry, cells loaded with oleic acid. In a few lines: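 Cells seeded at 5,000 per well were treated with compounds over a concentration series and loaded with oleic acid (400 uM, as added). Lipid droplet fluorescence (488 nm excitation, 500-530 nm channel) was read by laser-scanning cytometry and normalized to 20 uM Triacsin C.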
A general note: qHTS replaces the single test concentration by a dilution series.

Assay [2] is described as follows: Cytometric Cell-Based qHTS for Inhibitors of the mTORC1 Signaling Pathway in MEF (Tsc2-/-, p53-/-) Cells (AID 2660).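 Further: percent of cells above a phospho-rpS6 to PI ratio cutoff in each well; plate controls were DMSO for no effect and rapamycin for full effect.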 The conditions noted are these: mTORC1 pathway cytometry; series mostly up to 38.3 µM. In a few lines: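 Tsc2-/-, p53-/- MEFs (empty vector) exposed to compound 24 h at 37 C, fixed, stained with Alexa-488 anti-phospho-rpS6 Ser235/236 and propidium iodide. Acumen laser scanning; phospho-S6/PI ratio thresholded against 7.5 nM rapamycin, reported as % positive cells.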

The nature of assay [3]: High Content Imaging Cell-Based qHTS for Inhibitors of the mTORC1 Signaling Pathway in MEF (Tsc2-/-, p53-/-) Cells (AID 2666).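 Further: percent of cells scored positive for phospho-rpS6 Ser235/236 immunostaining by imaging.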 The conditions noted are these: series mostly up to 38.3 µM. Summed up:
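Cells were plated, dosed with compound after 24 hrs, and incubated another 24 hrs at 37 degree Celsius. Fixed cells were immunostained for phospho-rpS6 Ser235/236 and counterstained, and the normalized signal was scored as % active cells against rapamycin and DMSO controls.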

Assay [4] is described as follows: High Content Imaging Cell-Based qHTS for Inhibitors of the mTORC1 Signaling Pathway in MEF Cells (AID 2667).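 Further: Tsc2-/- p53-/- MEFs stably re-expressing wild-type Tsc2 exposed 24 h; plate controls were DMSO wells for no effect and rapamycin control wells for full effect.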 Particulars: series mostly up to 38.3 µM. Summed up:
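Immunofluorescence for rpS6 phosphorylation in MEFs of Tsc2-/-, p53-/- background rescued with WT Tsc2. Compound exposure lasted 24 hrs. Inhibition was scored against rapamycin-treated control wells.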

A short description of assay [5]: Cytometry Cell-Based qHTS for Inhibitors of the mTORC1 Signaling Pathway in MEF cells (AID 2668).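 Further: Tsc2-/- p53-/- mouse embryonic fibroblasts stably re-expressing wild-type Tsc2; percent cells positive for phospho-rpS6 Ser235/236 relative to propidium iodide stain; plate controls were DMSO wells for no effect and 7.5 nM rapamycin control wells for full effect.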 The conditions noted are these: mTORC1 pathway readout; series mostly up to 38.3 µM. In a few lines:
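Read-out: phospho-rpS6 Ser235/236 immunofluorescence normalized to propidium iodide intensity, scored as % active cells against a rapamycin (7.5 nM) threshold. Cells: Tsc2-/-, p53-/- MEFs stably expressing WT Tsc2, compound-treated 24 hrs at 37 degree Celsius.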

Assay [6] concerns the target DNA repair nuclease/redox regulator APEX1 (Homo sapiens) (UniProt P27695). The assay is described as follows: qHTS Validation Assay for Inhibitors of the Human Apurinic/apyrimidinic Endonuclease 1 (APE1) (AID 1705;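 further: TAMRA fluorescence gain over two minutes as APE1 cuts a quenched THF abasic duplex; on the % scale 0 is the no-effect control and ±100 the full control effect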). The conditions noted are these: purified APE1 endonuclease activity, fluorescence, titration; series mostly up to 57.1 µM. Summed up:
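Read-out: TAMRA fluorescence (525 nm ex, 598 nm em) from cleavage of a quenched THF abasic-site duplex, 50 nM final; activity taken as intensity change between third and first of three reads 60 s apart.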

A short description of assay [7]: Counterscreen for APE1 Inhibitors: Fluorescent Dye Displacement Validation Assay (AID 1707).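 Further: plate controls were ThO with dsDNA and no compound for no effect and ThO without dsDNA for full effect.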 Particulars: fluorescent dye displacement from DNA; series mostly up to 57.1 µM. Summed up: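 Thiazole Orange (250 nM) bound to 50 nM TAMRA-labelled dsDNA with tetrahydrofuran abasic site; displacement by DNA-binding compounds lowers fluorescence. Buffer 50 mM Tris-HCl pH 7.5, 50 mM NaCl, 2 mM MgCl2, 0.01% Tween-20; endpoint read at 480/540 nm.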

Assay [8] can be described thus: qHTS for differential inhibitors of proliferation of Plasmodium falciparum line 7G8 (AID 1815).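 Further: parasite growth measured after three days of incubation.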 Further: potency means the concentration at half of the fitted maximal effect.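 On activity change, negative = inhibition: plate controls were vehicle wells for no effect and reference inhibitor wells for full effect.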 The conditions noted are these: Plasmodium falciparum 7G8 proliferation inhibition; series mostly up to 28.7 µM.
A short description of assay [9]: qHTS for differential inhibitors of proliferation of Plasmodium falciparum line GB4 (AID 1816).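 Further: parasite growth measured after 72 h incubation.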 Further: potency means the concentration at half of the fitted maximal effect.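 On activity change, negative = inhibition: 0% = vehicle DMSO and -100% = reference inhibitor.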 The conditions noted are these: Potency: Plasmodium falciparum GB4 proliferation inhibition; series mostly up to 28.7 µM.
Assay [10] in a line: qHTS for differential inhibitors of proliferation of Plasmodium falciparum line D10 (AID 1877).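 Further: parasites grown with compound for 72 h before DNA staining; plate controls were vehicle wells for no effect and reference inhibitor wells for full effect.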 The conditions noted are these: series mostly up to 28.7 µM.
A short description of assay [11]: qHTS for differential inhibitors of proliferation of Plasmodium falciparum line Dd2 (AID 1882). Further: nearly all actives have a fitted effect of over 65% in size. Further: potency means the concentration at half of the fitted maximal effect.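 On activity change, negative = inhibition: compound exposure of 72 h on infected erythrocytes; plate controls were DMSO vehicle for no effect and 0.29 µM artemisinin for full effect.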 Particulars: Potency: Plasmodium falciparum Dd2 proliferation inhibition; series mostly up to 28.7 µM. In a few lines: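 SYBR Green I DNA fluorescence read-out, ex 485/em 535 nm. Signals were normalized to 0.29 uM artemisinin and DMSO wells, then corrected using vehicle-only plates flanking each stack. Parasite growth ran 72 h in erythrocytes before lysis.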

Assay [12] in a line: qHTS for differential inhibitors of proliferation of Plasmodium falciparum line W2 (AID 1883).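 Further: parasites grown with compound for 72 h before lysis and staining.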 Further: potency means the concentration at half of the fitted maximal effect.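 On activity change, negative = inhibition: 0% = vehicle wells and -100% = control inhibitor wells.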 The conditions noted are these: Potency: Plasmodium falciparum W2 proliferation inhibition; series mostly up to 28.7 µM.
In assay [13] the target is Ferritin light chain (Equus caballus) (UniProt P02791). The assay is described as follows: qHTS Validation Assay for Identification of Novel General Anesthetics (AID 2323). Further: on the % scale 0 is the no-effect control and ±100 the full control effect. The conditions noted are these: horse apoferritin, anesthetic-site fluorescent probe displacement; series mostly up to 76.9 µM. In a few lines: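 10 uM horse-spleen apoferritin + 1-AMA (50% saturated, PBS); cpd pin-transferred, 10 min RT. Ex 380/Em 535 nm endpoint. Activity normalized between free 1-AMA and 1-AMA/apoferritin; 4-parameter Hill fit of concentration-response.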

Assay [14] deals with ATP-dependent DNA helicase Q1 (Homo sapiens) (UniProt P46063). The assay is described as follows: qHTS Validation Assay for Inhibitors of RecQ-Like Dna Helicase 1 (RECQ1) (AID 2353).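 Further: plate controls were DMSO vehicle for no effect and enzyme-free control for full effect.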 Particulars: recombinant RECQ1 helicase DNA unwinding assay; series mostly up to 25.6 µM. Summed up: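 50 nM RECQ1T1 preincubated 15 min with compound in Tris pH 8.0 buffer with MgCl2, DTT, Tween-20 and 2.5 ug/ml poly(dI-dC); started with 200 nM TAMRA/BHQ-2 forked duplex and 2 mM ATP. Unwinding read as fluorescence (525/598 nm), two reads 2 h apart.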

Assay [15] addresses Endonuclease 4 (Escherichia coli (strain K12)) (UniProt P0A6C1). The experiment in a line: Counterscreen for APE1 Inhibitors: qHTS Validation Assay for Inhibitors of Endonuclease IV (AID 1708). Further: on the % scale 0 is the no-effect control and ±100 the full control effect. Particulars: E. coli endonuclease IV, DNA cleavage fluorescence; series mostly up to 57.1 µM. In a few lines: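 Enzymatic AP-site incision assay using a double-stranded THF substrate labelled with TAMRA and BHQ-2; released fluorescence signals activity. Enzyme 2 nM, substrate 50 nM, 15 min compound preincubation.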
In general terms: Counterscreens check selectivity or assay interference.

A short description of assay [16]: qHTS for differential inhibitors of proliferation of Plasmodium falciparum line 3D7 (AID 1876).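 Further: parasite growth measured after three days of culture; 0% = vehicle wells and -100% = reference inhibitor wells.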 Particulars: P. falciparum 3D7 proliferation inhibition; series mostly up to 28.7 µM.
Assay [17] is described as follows: qHTS for differential inhibitors of proliferation of Plasmodium falciparum line HB3 (AID 1886).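 Further: parasites grown with compound for 72 h before SYBR Green readout; plate controls were vehicle for no effect and reference inhibitor for full effect.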 Particulars: Potency: Plasmodium falciparum HB3 proliferation inhibition; series mostly up to 28.7 µM.
In assay [18] the target is RecQ-like DNA helicase BLM (Homo sapiens) (UniProt P54132). The assay is described as follows: qHTS Validation Assay for Inhibitors of Bloom's syndrome helicase (BLM) (AID 2364).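 Further: plate controls were DMSO vehicle for no effect and enzyme-free control for full effect.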 Particulars: BLM helicase DNA unwinding, fluorescence, in vitro; series mostly up to 57.1 µM. In a few lines: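 Forked 20-bp duplex substrate (200 nM, TAMRA/BHQ-2) plus 2 mM ATP added after 15 min compound preincubation with 50 nM enzyme, pH 8.0, poly(dI-dC) 2.5 ug/ml. Strand separation followed by fluorescence (525/598 nm) over 2 h, normalized to enzyme-free and DMSO controls.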

The mark [19] stands for this setting: measured here: cell count channel max response.
Setting [20] is: measured here: lipid channel max response.

Several values for one entry are separate records, joined by “and”; a condition that tells them apart may be missing. Identical values can stand only once. Records with an inconclusive call do not appear. Activity calls are given as the source filed them. Unless noted, the call rests on the fitted dose curve; in most records, active means well fitted curve in the direction sought with a large enough effect; inconclusive means small, poorly fitted or top-dose-only effect, or another doubt; inactive means no such curve, though single readings can be large; an effect the other way counts as inactive or inconclusive.

Sequence of Ferritin light chain (Equus caballus) (P02791 2-175 limits assumed): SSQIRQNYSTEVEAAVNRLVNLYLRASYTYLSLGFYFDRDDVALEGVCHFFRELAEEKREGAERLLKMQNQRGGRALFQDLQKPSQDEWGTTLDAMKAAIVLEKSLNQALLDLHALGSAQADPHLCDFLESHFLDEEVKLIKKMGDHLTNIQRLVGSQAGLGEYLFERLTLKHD
Sequence of DNA repair nuclease/redox regulator APEX1 (Homo sapiens) (P27695 whole entry, looked up): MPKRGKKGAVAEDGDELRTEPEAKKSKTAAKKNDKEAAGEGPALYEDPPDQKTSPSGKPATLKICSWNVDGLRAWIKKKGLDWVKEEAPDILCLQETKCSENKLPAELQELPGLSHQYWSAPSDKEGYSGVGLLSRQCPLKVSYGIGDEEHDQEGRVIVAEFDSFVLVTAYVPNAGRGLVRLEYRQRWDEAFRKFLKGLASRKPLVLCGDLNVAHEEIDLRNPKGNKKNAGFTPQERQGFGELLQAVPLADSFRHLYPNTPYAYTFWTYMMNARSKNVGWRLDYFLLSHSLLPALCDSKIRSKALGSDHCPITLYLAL
Sequence of ATP-dependent DNA helicase Q1 (Homo sapiens) (P46063 whole entry, looked up): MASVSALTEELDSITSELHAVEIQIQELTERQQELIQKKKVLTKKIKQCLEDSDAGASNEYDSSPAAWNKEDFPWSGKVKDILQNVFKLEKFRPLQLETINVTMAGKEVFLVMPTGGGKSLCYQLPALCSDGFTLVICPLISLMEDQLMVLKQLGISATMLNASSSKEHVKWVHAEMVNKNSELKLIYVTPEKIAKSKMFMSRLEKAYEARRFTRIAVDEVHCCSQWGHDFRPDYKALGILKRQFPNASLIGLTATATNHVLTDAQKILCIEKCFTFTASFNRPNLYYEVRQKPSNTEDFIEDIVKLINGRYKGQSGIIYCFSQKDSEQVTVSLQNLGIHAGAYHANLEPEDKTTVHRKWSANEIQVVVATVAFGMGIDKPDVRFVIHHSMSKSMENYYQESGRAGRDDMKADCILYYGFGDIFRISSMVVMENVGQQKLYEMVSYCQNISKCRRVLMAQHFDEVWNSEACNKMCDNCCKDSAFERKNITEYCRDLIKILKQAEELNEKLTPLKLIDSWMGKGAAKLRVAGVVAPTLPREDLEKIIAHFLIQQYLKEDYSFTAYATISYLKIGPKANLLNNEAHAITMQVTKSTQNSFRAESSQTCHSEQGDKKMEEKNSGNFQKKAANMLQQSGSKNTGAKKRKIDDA
Sequence of RecQ-like DNA helicase BLM (Homo sapiens) (P54132 whole entry, looked up): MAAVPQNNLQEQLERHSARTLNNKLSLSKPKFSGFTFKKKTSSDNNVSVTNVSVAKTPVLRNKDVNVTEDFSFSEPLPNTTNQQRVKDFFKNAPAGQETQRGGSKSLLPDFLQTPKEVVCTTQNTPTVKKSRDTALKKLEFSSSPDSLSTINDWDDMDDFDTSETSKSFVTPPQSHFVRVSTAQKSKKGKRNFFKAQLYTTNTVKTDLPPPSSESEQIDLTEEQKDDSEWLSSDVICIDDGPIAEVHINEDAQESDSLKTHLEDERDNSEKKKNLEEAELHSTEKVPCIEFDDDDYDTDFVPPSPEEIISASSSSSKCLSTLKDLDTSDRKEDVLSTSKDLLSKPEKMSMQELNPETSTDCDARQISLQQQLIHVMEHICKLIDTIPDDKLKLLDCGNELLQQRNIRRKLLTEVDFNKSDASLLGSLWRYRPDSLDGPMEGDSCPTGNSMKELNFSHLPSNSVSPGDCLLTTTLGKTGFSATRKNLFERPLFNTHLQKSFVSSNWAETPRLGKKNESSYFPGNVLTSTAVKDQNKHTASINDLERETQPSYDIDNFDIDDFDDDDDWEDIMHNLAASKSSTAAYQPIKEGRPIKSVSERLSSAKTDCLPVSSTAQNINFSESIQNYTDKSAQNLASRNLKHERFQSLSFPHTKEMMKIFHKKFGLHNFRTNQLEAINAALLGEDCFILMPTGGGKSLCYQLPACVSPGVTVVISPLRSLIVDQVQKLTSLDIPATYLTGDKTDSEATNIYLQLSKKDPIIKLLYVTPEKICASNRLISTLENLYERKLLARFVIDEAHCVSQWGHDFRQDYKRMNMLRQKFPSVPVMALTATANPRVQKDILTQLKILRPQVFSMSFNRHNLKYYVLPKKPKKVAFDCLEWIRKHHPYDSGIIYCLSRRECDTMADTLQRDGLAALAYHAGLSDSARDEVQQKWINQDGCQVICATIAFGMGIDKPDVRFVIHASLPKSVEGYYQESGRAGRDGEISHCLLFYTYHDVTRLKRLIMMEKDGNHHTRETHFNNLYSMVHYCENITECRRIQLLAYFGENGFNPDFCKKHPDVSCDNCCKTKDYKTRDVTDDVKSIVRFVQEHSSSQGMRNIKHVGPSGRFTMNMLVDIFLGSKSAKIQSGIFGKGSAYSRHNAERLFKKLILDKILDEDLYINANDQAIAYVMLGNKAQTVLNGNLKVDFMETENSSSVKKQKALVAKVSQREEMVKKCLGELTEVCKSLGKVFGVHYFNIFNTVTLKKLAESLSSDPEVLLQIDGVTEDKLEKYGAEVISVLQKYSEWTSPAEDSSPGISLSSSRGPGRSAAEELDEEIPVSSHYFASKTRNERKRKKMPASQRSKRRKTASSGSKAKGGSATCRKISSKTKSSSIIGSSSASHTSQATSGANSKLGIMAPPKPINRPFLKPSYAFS

Consider `CC(C)=CCOc1c2occc2cc2ccc(=O)oc12`, for which, in assay [1] (at 57.5 µM (top of the series)), the activity change, negative = inhibition was 17.7% (inactive). The values for the max response in [1] (setting [19]) and in [1] (setting [20]) were 5.47% and 25.6%, respectively. For the same compound, the call in [2] was inactive. Moreover, the Potency entry in assay [3], in assay [4] and in assay [5] was “inactive” each time.
Turning to `NCCc1cc(O)c(O)cc1O`, in assay [1] (at 57.5 µM (top of the series)), the activity change, negative = inhibition is 7.71% (inactive). The values for the max response in [1] (setting [19]) and in [1] (setting [20]) were 5.57% and 16.6%, respectively.
On to `CC(CCc1ccccc1)NC(C)C(O)c1ccc(O)cc1` (stereo not given), for which the activity change, negative = inhibition in assay [1] (at 57.5 µM (top of the series)) is 1.71% (inactive). Besides, the values for the max response in assay [1] (setting [19]) and in [1] (setting [20]) were -1.34% and 0.25%, respectively. Moreover, the call in [6], in assay [13], in [14] and in assay [2] was inactive. In addition, the Potency entry in [7], in assay [10], in assay [3], in assay [4] and in [5] was “inactive” throughout. Besides, the Potency in [8] is 7.94 µM (active); in [9] it was 3.16 µM (active); in [11], 5.01 µM (active); in assay [12], 2.51 µM (active).
As to `O=[N+]([O-])c1cc([As](=O)(O)O)ccc1O`, the activity change, negative = inhibition in assay [1] (at 25.7 µM (top of the series)) was 0.724% (inactive); in assay [1] (at 57.5 µM (top of the series)) it was 3.89% (inactive). The max response in [1] (setting [19]) was -1.97% and 10%; in [1] (setting [20]), 0.435% and 19.2%.
Take `CCCN1CCC[C@@H]2Cc3nc(N)ncc3C[C@H]21`: the result in assay [6], in assay [15], in [13], in assay [14] and in assay [2] was inactive. For the same compound, the Potency entry in assay [7], in assay [8], in assay [9], in [16], in [10] and in assay [11] was “inactive” in each case. Also, the Potency entry in assay [12], in assay [17], in [18], in assay [3], in assay [4] and in [5] was “inactive” in each case.
As for `Cc1ccc(S(=O)(=O)N[C@@H](CCCCN)C(=O)CCl)cc1`, in [1] (at 57.5 µM (top of the series)), the activity change, negative = inhibition was -0.107% (inactive). Also, the max response in assay [1] (setting [19]) was 1.11%; in assay [1] (setting [20]), 0.09%. Moreover, the call in assay [6], in assay [15], in assay [13], in assay [14] and in assay [2] was inactive. For the same compound, the Potency entry in assay [7], in assay [8], in assay [9], in [10], in assay [11] and in assay [17] was “inactive” in each case. The Potency result in assay [18], in assay [3], in assay [4] and in [5] was “inactive” each time.

(Values after PubChem BioAssay (NCATS).)
